From PubChem BioAssay (EPA / NIEHS) come the findings set out here.

The nature of assay [1]: ATG_CRE_CIS: Attagene CIS-FACTORIAL HepG2 Assay for human cAMP Responsive Element (CRE) binding protein 3 (AID 2282926). The following applies: HepG2 CRE cis-reporter, Attagene multiplexed mRNA; actives raise or lower the signal. The gist of the method:
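Transfected HepG2 were treated for 24 hours, then RNA was extracted and reporter cDNA amplified with sequence-specific primers. Labelled fragments were separated by capillary electrophoresis, and the CRE signal was fitted bidirectionally with DMSO as baseline.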

Assay [2] addresses CCAAT/enhancer-binding protein beta (Homo sapiens) (UniProt P17676). In words: ATG_C_EBP_CIS: Attagene CIS-FACTORIAL HepG2 Assay for human CCAAT/Enhancer Binding Protein (C/EBP) beta (AID 2282927). The following applies: HepG2 Attagene cis-factorial transcription factor reporter; actives raise or lower the signal. The essentials:
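HepG2, transient MRTU transfection, 24 h treatment. RT-PCR plus CE fluorescence; DMSO negative control, bidirectional fit.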

Assay [3] in a line: ATG_CMV_CIS: Attagene CIS-FACTORIAL HepG2 Assay for human CMV (Internal Marker) (AID 2282928).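 Further: endpoint acts as a background internal control marker rather than a target.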 The following applies: HepG2 CMV promoter reporter, transcription factor profiling; actives raise or lower the signal. The essentials: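 Endogenous transcription factor activity read in HepG2 via transfected cis-promoter reporter units. After 24 h dosing, reporter mRNA measured by RT-PCR/capillary electrophoresis; gain or loss of signal fit relative to DMSO.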

Assay [4] is described as follows: ATG_DR4_LXR_CIS: Attagene CIS-FACTORIAL HepG2 Assay for human Liver X Receptor (LXR), DR4 submotif (AID 2282929). The note with it: HepG2 Attagene DR4 cis-reporter, mRNA transcription; actives raise or lower the signal. The gist of the method:
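DR4 cis-reporter in HepG2, 24 h exposure. Detection: RT-PCR, 6-FAM labelling, CE fragment analysis. Endpoint fitted bidirectionally, DMSO = baseline.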

Assay [5] has as its target Aryl hydrocarbon receptor (Homo sapiens) (UniProt P35869). In words: ATG_Ahr_CIS: Attagene CIS-FACTORIAL HepG2 Assay for human Aryl Hydrocarbon Receptor (Ahr) (AID 2282930). The note with it: HepG2 AhR cis-factorial reporter transcription; actives raise or lower the signal. The essentials: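 Endogenous factor activity is tracked through cis-promoter reporter units transfected into HepG2 cells. Transcript levels at 24 h are read by fluorescent RT-PCR and capillary electrophoresis, with activity in either direction scored relative to DMSO.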

Assay [6] is described as follows: ATG_AP_1_CIS: Attagene CIS-FACTORIAL HepG2 Assay for human Activator Protein 1 (AP-1) (AID 2282931). The following applies: HepG2 Attagene cis-factorial AP-1 reporter mRNA; actives raise or lower the signal. The gist of the method:
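Cis-regulated reporter units transiently expressed in HepG2 report endogenous transcription-factor activity. Signal: reporter mRNA at 24 h, via RT-PCR and fluorescent capillary electrophoresis. Endpoint derived by bidirectional fitting, DMSO as negative control.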

The nature of assay [7]: ATG_AP_2_CIS: Attagene CIS-FACTORIAL HepG2 Assay for human Activator Protein 2 (AP-2) (AID 2282932). The following applies: HepG2 AP-2 cis-reporter, Attagene transcription factor profiling; actives raise or lower the signal. The essentials:
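Multiplexed mRNA reporter assay in HepG2: cis-regulated units report endogenous factor activity after 24 h treatment. Fluorescence from capillary electrophoresis of RT-PCR products gives the signal, with DMSO as baseline.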

The nature of assay [8]: ATG_BRE_CIS: Attagene CIS-FACTORIAL HepG2 Assay for human Bone Morphogenetic Protein (BMP) Response Element (BRE) (AID 2282933). The note with it: HepG2 BMP response element reporter, Attagene transcription factor profiling; actives raise or lower the signal. The essentials:
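HepG2 cells transiently transfected with CIS reporter units (endogenous TF activity, BMP response element), dosed 24 h. Reporter mRNA quantified by RT-PCR, fluorescent labelling and capillary electrophoresis; bidirectional fit vs DMSO baseline.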

The target of assay [9] is Retinoic acid receptor alpha (Homo sapiens) (UniProt P10276). The assay can be described thus: ATG_DR5_RAR_CIS: Attagene CIS-FACTORIAL HepG2 Assay for human Retinoic Acid Receptor Alpha (RARE), DR5 submotif (AID 2282934). The following applies: HepG2 Attagene cis-factorial RARE DR5 reporter, mRNA; actives raise or lower the signal. The gist of the method:
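After 24 h of chemical exposure, transiently transfected HepG2 cells were lysed for total RNA; the DR5-regulated reporter transcript was quantified via RT-PCR and capillary electrophoresis, with activity fitted bidirectionally against DMSO.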

The target of assay [10] is Transcription factor E2F1 (Homo sapiens) (UniProt Q01094). In words: ATG_E2F_CIS: Attagene CIS-FACTORIAL HepG2 Assay for human E2F Transcription Factor 1 (AID 2282935). The note with it: HepG2 Attagene cis-reporter, E2F reporter RNA transcripts; actives raise or lower the signal. The essentials:
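Measures reporter transcript levels via RT-PCR with capillary electrophoresis detection in HepG2 cells harboring cis-regulated reporter units; 24 h post-dose; bidirectional curve fitting with DMSO as baseline.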

A short description of assay [11]: ATG_E_Box_CIS: Attagene CIS-FACTORIAL HepG2 Assay for human Enhancer Box (E-box) (AID 2282936). The following applies: HepG2 E-box cis-reporter transcription, actives raise or lower the signal. The essentials:
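First, HepG2 cells receive multiple cis-regulated reporter constructs by transient transfection. Next, chemicals are applied for 24 h. Finally, reporter mRNA is quantified via RT-PCR and capillary electrophoresis, with DMSO as baseline.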

Assay [12] is described as follows: ATG_M_61_CIS: Attagene CIS-FACTORIAL HepG2 Assay for M61 Transcription Factor (Internal Marker) (AID 2282937). The following applies: HepG2 Attagene CIS-FACTORIAL M61 internal marker reporter; actives raise or lower the signal. The essentials: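 Background-control endpoint: HepG2 cells with cis-regulated reporter constructs, 24 h exposure, reporter mRNA detected via fluorescent primer extension and capillary electrophoresis; values from bidirectional fitting with DMSO baseline.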

A short description of assay [13]: ATG_EGR_CIS: Attagene CIS-FACTORIAL HepG2 Assay for human Early Growth Response 1 (EGR1) (AID 2282938). The note with it: HepG2 Attagene CIS-FACTORIAL EGR reporter mRNA; actives raise or lower the signal. The essentials: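 Endpoint derived by bidirectional fitting versus DMSO vehicle. Method: cis-promoter reporter units transfected into HepG2, 24 h dosing, RNA isolation, RT-PCR with 6-FAM primer extension and HpaI digestion, then capillary electrophoresis fluorescence detection.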

Structures are written as SMILES. Active and inactive are the calls of the source. How the source made its calls: active means hit-call score of the fitted dose curve at least 0.9, where 1 is the maximum; inactive means score below 0.9.

Aryl hydrocarbon receptor (Homo sapiens), sequence (P35869 whole entry, looked up): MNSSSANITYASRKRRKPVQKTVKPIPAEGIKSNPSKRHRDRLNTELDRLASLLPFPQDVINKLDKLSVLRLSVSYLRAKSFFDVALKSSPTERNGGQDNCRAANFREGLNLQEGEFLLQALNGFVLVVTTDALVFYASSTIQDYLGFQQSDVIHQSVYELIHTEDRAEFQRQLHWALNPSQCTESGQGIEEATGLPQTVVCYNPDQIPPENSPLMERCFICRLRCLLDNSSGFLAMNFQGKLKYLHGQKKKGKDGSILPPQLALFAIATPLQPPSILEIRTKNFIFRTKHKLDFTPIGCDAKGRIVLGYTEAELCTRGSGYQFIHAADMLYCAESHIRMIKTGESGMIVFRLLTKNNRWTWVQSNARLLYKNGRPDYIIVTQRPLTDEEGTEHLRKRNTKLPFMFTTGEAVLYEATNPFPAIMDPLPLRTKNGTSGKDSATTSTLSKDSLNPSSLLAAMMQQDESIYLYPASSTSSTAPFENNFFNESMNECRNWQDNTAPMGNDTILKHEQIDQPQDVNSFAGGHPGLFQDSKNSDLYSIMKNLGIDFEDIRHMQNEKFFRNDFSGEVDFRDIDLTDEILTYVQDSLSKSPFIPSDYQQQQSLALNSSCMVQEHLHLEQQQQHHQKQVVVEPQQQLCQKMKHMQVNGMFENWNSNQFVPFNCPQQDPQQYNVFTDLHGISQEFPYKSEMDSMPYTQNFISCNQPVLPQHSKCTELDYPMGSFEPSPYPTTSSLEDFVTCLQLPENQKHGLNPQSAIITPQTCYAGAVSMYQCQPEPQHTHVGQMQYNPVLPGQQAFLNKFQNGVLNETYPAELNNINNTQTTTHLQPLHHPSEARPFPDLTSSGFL
CCAAT/enhancer-binding protein beta (Homo sapiens), sequence (P17676 whole entry, looked up): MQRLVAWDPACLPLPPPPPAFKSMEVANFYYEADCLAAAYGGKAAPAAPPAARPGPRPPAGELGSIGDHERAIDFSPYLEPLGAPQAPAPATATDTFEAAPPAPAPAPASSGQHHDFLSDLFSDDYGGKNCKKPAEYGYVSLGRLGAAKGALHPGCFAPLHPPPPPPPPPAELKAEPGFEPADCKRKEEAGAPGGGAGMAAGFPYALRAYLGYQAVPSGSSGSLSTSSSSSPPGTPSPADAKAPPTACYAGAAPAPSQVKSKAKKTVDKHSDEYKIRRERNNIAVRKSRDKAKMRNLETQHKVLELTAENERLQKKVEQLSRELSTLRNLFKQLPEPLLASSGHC
Transcription factor E2F1 (Homo sapiens), sequence (Q01094 whole entry, looked up): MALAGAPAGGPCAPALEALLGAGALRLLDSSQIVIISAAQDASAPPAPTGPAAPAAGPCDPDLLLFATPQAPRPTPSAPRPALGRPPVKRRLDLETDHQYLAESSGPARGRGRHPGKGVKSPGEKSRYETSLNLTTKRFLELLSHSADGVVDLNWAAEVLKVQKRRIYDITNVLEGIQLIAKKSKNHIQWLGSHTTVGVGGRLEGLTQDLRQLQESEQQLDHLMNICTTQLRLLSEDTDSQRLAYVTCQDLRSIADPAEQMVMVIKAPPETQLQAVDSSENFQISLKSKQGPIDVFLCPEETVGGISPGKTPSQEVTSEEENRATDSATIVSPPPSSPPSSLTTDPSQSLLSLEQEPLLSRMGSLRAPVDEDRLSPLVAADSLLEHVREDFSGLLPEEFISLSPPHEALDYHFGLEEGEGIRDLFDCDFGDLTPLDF
Retinoic acid receptor alpha (Homo sapiens), sequence (P10276 whole entry, looked up): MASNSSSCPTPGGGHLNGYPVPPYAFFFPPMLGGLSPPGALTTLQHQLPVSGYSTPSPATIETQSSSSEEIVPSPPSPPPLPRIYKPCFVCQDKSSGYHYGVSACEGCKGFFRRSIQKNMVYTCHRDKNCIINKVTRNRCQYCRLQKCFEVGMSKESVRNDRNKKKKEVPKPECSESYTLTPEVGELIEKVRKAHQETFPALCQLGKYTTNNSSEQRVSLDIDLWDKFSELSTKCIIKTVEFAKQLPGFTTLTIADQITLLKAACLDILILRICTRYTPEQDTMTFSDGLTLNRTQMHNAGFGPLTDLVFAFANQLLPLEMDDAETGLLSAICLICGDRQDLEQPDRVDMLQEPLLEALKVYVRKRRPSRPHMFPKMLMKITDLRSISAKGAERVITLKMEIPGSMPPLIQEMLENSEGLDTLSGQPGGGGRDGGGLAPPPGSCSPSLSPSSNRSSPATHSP

`O=C=Nc1ccc(Cl)cc1`: the result in assay [1], in assay [2], in assay [3], in assay [4], in assay [5] and in assay [6] was inactive. The compound was called inactive in assay [7], in [8], in [9], in assay [10], in assay [11] and in assay [12]. In assay [13], the call was inactive.

For the compound `ClCc1ccccc1Cl`, the AC50 (in general, the midpoint of the concentration-response curve, whichever way the signal moves) in assay [1] is 83.5 µM (active); in assay [4] it was 50.6 µM (active). Further, the result in assay [2], in [3], in assay [5], in assay [6], in assay [7] and in assay [8] was inactive. The outcome in assay [9], in assay [10], in assay [12] and in [13] was inactive.

Turning to `O=C(O)c1cc(I)cc(I)c1I`, the outcome in [1], in assay [2], in assay [3], in assay [4], in [6] and in assay [7] was inactive. Also, the compound was called inactive in assay [8], in [9], in assay [10], in assay [11], in assay [12] and in assay [13]. Moreover, the AC50 in assay [5] is 40.8 µM (active).

`COCCl`: the result in assay [1], in assay [2], in assay [3], in assay [4], in assay [5] and in [6] was inactive. Further, the result in assay [7], in assay [8], in assay [9], in assay [11], in assay [12] and in assay [13] was inactive.

With `CC(C)=CC1C(C(=O)OCc2cccc(Oc3ccccc3)c2)C1(C)C` (stereo not drawn), the outcome in assay [1], in assay [2], in assay [3], in assay [5], in [6] and in assay [7] was inactive. For the same compound, the compound was called inactive in [8], in assay [9], in [10], in assay [12] and in assay [13]. Further, the AC50 in [4] was 22.3 µM (active).

As to `Cl[C@H]1OCCO[C@@H]1Cl`, the compound was classed as inactive in assay [1], in [2], in assay [3], in assay [4], in assay [5] and in assay [6]. For the same compound, the result in assay [7], in [8], in [9], in [11], in assay [12] and in [13] was inactive.

For `BrCCCCBr`, the compound was called inactive in assay [1], in assay [2], in assay [3], in [4], in [5] and in [6]. In addition, the result in [7], in assay [8], in assay [9], in assay [10], in assay [11] and in [12] was inactive. Besides, the result in assay [13] was inactive.

Consider `CCN(CC)C(=O)C(Cl)=C(C)OP(=O)(OC)OC`, for which the outcome in assay [1], in [2], in assay [3], in assay [4], in assay [5] and in assay [6] was inactive. Besides, the result in assay [7], in assay [8], in [9], in [10], in assay [12] and in [13] was inactive.

With `C=CCOC(N)=O`, the outcome in [1], in [2], in assay [3], in assay [4], in assay [5] and in [6] was inactive. In addition, the result in [7], in assay [8], in [9], in [10], in assay [12] and in [13] was inactive.

With `c1ccc2sc(SNC3CCCCC3)nc2c1`, the compound was called inactive in [1], in assay [2], in [3], in assay [4], in assay [8] and in [9]. Also, the compound was called inactive in assay [10], in assay [11], in assay [12] and in assay [13]. Moreover, the AC50 in assay [5] was 4.84 µM (active); in assay [6] it was 52.1 µM (active); in [7] it was 149 µM (active).

In the case of `NC(=O)c1ccc(N)nc1`, the call in assay [1], in assay [2], in assay [3], in [4], in [5] and in [6] was inactive. Besides, the outcome in assay [7], in assay [8], in [9], in assay [11], in assay [12] and in [13] was inactive.

As for `O=[N+]([O-])c1cccc2ccccc12`, the outcome in assay [1], in assay [2], in assay [3], in [4], in [6] and in [7] was inactive. Besides, the outcome in [8], in [9], in [10], in assay [12] and in [13] was inactive. Also, the AC50 in [5] was 51.4 µM (active).
